# Screening data: PubChem, National Center for Advancing Translational Sciences (NCATS)
# FUS yeast rescue: qHTS for Suppressors of FUS Proteinopathy: Primary screen using FUS-linked yeast assay; Potency, µM (titrated, usually from 76.6 µM), usual class: activators; 390,000 tested, 0.24% active; AID 1347120, 2019; S. cerevisiae FUS-expressing, growth rescue, OD600, 24 h;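 also: plate controls were DMSO vehicle for no effect and reference control for full effect; nearly all actives have a fitted effect of over 55% in size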
#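 Restored growth of FUS-toxic S. cerevisiae, read as 600 nm absorbance after 24 h at 30C in galactose medium (starting OD 0.005). Controls CP55940 and DMSO.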
# aSyn yeast inh: qHTS of alpha-syn Inhibitors. Potency, µM (top dose mostly 46.1 µM), for inactives: at the highest dose growth rescue (activation), usual class: activators. AID 652106, 2013. 370,000 tested, 0.14% active. Yeast expressing alpha-synuclein, growth rescue, BacTiter-Glo, 24 h; also: % of control where 0% means no effect; nearly all actives have a fitted effect of over 65% in size
#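 Readout is rescue of growth in alpha-synuclein-expressing yeast, so inhibitors of toxicity appear as activators. Growth after 24 hr at 30 deg C in galactose medium is quantified by luminescence.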
# Abeta rescue: qHTS for compounds that reverse cellular toxicity of Amyloid beta (A-beta) peptide in yeast: Primary Screen; yeast expressing A-beta42, growth rescue, OD600, 48 h; response scale: 0% DMSO, 100% iron-clioquinol control; 410,000 tested, 0.063% active; Potency, µM (doses to about 46.1 µM), actives largely listed as activators; also: nearly all actives have a fitted effect of over 55% in size
#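 Yeast growth medium received pinned compounds, then yeast cells expressing toxic A-beta were added; plates incubated at 30 C for 48 hr. Growth read as absorbance at 600 nm, normalized to DMSO and equimolar FeCl3 plus clioquinol controls.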
# TDP43 rescue: qHTS of TDP-43 Inhibitors. TDP-43 expressing yeast growth rescue, BacTiter-Glo, 24 h. Potency, µM (doses to about 46.1 µM), for inactives: top-dose growth rescue (activation), actives largely listed as activators. 410,000 tested, 1.8% active. AID 652104, 2013; also: % of control where 0% means no effect; nearly all actives have a fitted effect of over 50% in size
#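 Growth rescue of TDP-43-toxic yeast measured as ATP luminescence (BacTiter-Glo). Cells grown to mid-log in raffinose, induced in galactose at OD600=0.02, exposed to compound 24 hr at 30 deg C.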
# Mito fusion yeast: qHTS Assay for Small Molecule Inhibitors of Mitochondrial Division or Activators of Mitochondrial Fusion; 320,000 tested, 0.23% active; AID 485298, 2010; Potency, µM (series often up to 46.1 µM), without a hit: at the top dose growth rescue (activation), actives largely listed as activators; S. cerevisiae fusion-defective mutant growth rescue, CellTiterGlo 48 h; also: % of control where 0% means no effect; nearly all actives have a fitted effect of over 45% in size
#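 Yeast fusion mutant, YPEG (non-fermentable carbon), compound, 48 h at 37C non-permissive; CellTiterGlo added, 10 min RT, luminescence read. Rescued growth = division inhibition.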
# The depositor's hits bear a star; i = inactive; ? = inconclusive; . = no result given; [ ] = dose if it differs, or a comment. The list is not random: actives were taken first. Their share in the collection is about 2.2%. Calls follow the shape of the dose curve; as a rule, active = well fitted curve in the direction sought with a large enough effect; inconclusive = small, poorly fitted or top-dose-only effect, or another doubt; inactive = no such curve, though single readings can be large; an effect the other way counts as inactive or inconclusive. Potency is read from the fitted curve at half-maximal effect.
SMILES,FUS yeast rescue,aSyn yeast inh,Abeta rescue,TDP43 rescue,Mito fusion yeast
O=C(Nc1ccc(Oc2ccccc2)cc1)c1ccc(F)c(S(=O)(=O)N2CCN(c3cccc(Cl)c3)CC2)c1,i,.,i,-1%,.
C=C(C)n1c(=O)n(Cc2ccc(C)cc2)c2ccccc21,i,30%,i,5%,1%
CCCNC(=O)CS(=O)(=O)c1ccccc1,i,-1%,i,4%,1%
COc1cc2cc(C(c3nnnn3C3CCCC3)N3CCc4ccccc43)c(=O)[nH]c2cc1OC (configuration not stated),?,-2%,i,18%,-3%
O=C1c2ccccc2-c2cc(Br)ccc2NC1O (configuration not stated),i,22µM*,i,?,.
Cc1ccccc1Cn1c(C)c(CNCCCc2ccccc2)c(C(=O)O)c1C,i,.,i,-10%,.
CC(C(=O)NCc1ccc2c(c1)OCO2)N1c2cccc3cccc(c23)S1(=O)=O (configuration not stated),i,0%,i,13µM*,0%
CN(C)c1ccc(/C=C/c2nc3ccccc3s2)c(Cl)c1,.,-15%,.,.,.
CC(=O)N1N=C(c2ccccc2)CC1c1cn(C)c2ccccc12 (configuration not stated),.,20%,i,20µM*,5%
CC(C)OCC(O)CN1CCC(Cc2ccccc2)CC1 (configuration not stated),i,0%,i,?,1%
COc1cccc(-c2cc3nc(-c4ccccc4)cc(N4CCC5(CC4)OCCO5)n3n2)c1,i,-16%,i,16µM*,6%
CC(C)Oc1ccc(CNC(=O)Cc2ccc(NC(=O)N3CCSc4ncccc43)cc2)cc1,i,.,i,17%,.
Oc1ccc(N=Nc2ccc3c(c2)OCCO3)c2ncccc12,i,?,?,22µM*,10%
CCOC(=O)c1ccc(NC(=O)C(C)N(c2ccc(OCC)cc2)S(C)(=O)=O)cc1 (configuration not stated),i,.,i,?,.
O=C(O)c1ccc(Cn2cnc3scc(-c4ccccc4)c3c2=O)cc1,i,14%,i,?,2%
CC1CC(C)CN(C(=O)c2ccc(-c3ccc([N+](=O)[O-])cc3)o2)C1 (configuration not stated),i,-15%,i,14µM*,0%
CCCc1nc(SC)ncc1C(=O)N1CCN(c2ccc(Cl)cc2)CC1,i,.,i,35µM*,.
CC(C)c1ccc(OCC(=O)NNC(=S)NC(=O)c2ccco2)c(Br)c1,i,15%,i,10µM*,-2%
O=C(O)c1ccc(N2CCN(C(c3ccccc3)c3ccccc3)CC2)c([N+](=O)[O-])c1,i,-5%,i,11µM*,2%
O=C1OC(c2cccc3c(F)cccc23)c2ccccc21 (configuration not stated),i,8%,i,20µM*,.
Cc1ccc2nc(N(Cc3cccnc3)C(=O)c3cccs3)sc2c1,i,.,i,1%,.
O=C(NCCCN1CCCCC1)c1cc(Sc2ccc(Cl)cc2)nc2ccccc12,i,.,i,10%,.
CCCCN(CCCC)CCNC(=O)CNC(=O)c1cccs1,i,1%,i,-18%,32µM*
CCOc1ccc(N2CC(NC(=O)c3ccc(S(=O)(=O)N4CCCC4)cc3)CC2=O)cc1 (configuration not stated),i,.,i,19%,.
CC1CCN(C(=O)CSc2nc(-c3ccc(C(C)C)cc3)no2)CC1,i,.,i,18µM*,.
SMILES,FUS yeast rescue,aSyn yeast inh,Abeta rescue,TDP43 rescue,Mito fusion yeast
COCc1cc(OC)nc(-c2csc(C)n2)n1,i,4%,16µM*,24%,-8%
N/C(=N\OC(=O)CC1CCCCC1)c1ccc([N+](=O)[O-])cc1,.,-6%,i,18µM*,27%
CC1(C)Cc2ccccc2-c2nnc(SCc3ccc(C#N)cc3)n21,i,18%,i,13µM*,18%
O=c1c2ccccc2nc(-c2ccccc2)n1O,i,24%,i,-2%,.
O=C(OCCn1c(=S)sc2ccccc21)c1ccccc1,.,1%,i,11µM*,.
Cc1c(C(=O)N2CCN(c3ccccc3)CC2)oc2c(F)cccc12,i,6%,i,14µM*,5%
N#C/C(=C\c1cccnc1)c1ccc([N+](=O)[O-])cc1,i,3%,i,11µM*,7%
CSc1nc2sc3c(c2c(=O)n1-c1ccccc1)CCC(C(C)(C)C)C3 (configuration not stated),i,-3%,i,7%,.
Cc1ccc(NC2=C(Cl)C(=O)OC2OC(C)C)cc1 (configuration not stated),i,-5%,i,?,1%
Cn1c2ccccc2c(=O)c2ccc(C#Cc3ccc(N)cc3)cc21,?,14%,i,11µM*,7%
CCCCOc1ccc(C(=O)NCC2(c3ccccc3)CCOCC2)cc1,?,2%,i,16µM*,?
Cc1ccc(N(CC(=O)Nc2ccc(C)c(Cl)c2)S(=O)(=O)c2cccs2)cc1,i,.,i,0%,.
COc1ccccc1NC(=O)CN1C(=O)CCSc2ccccc21,i,?,i,10%,.
CC(=O)c1ccc(NC(=O)CN(C)S(=O)(=O)c2cc3c(cc2Cl)NC(=O)CO3)cc1,i,.,i,-20%,.
CCCOc1ccc(-c2nnc(-c3ccco3)o2)cc1,i,-2%,i,?,-1%
O=[N+]([O-])CC(c1ccc(F)cc1)c1c[nH]c2ccccc12 (configuration not stated),i,?,?,18µM*,27%
C=CCn1c(NC(=O)c2ccco2)c(S(=O)(=O)c2ccccc2)c2nc3ccccc3nc21,.,.,.,.,6%
CC(C)(C)OC(=O)NCCc1nnc(SCc2ccc(Cl)cc2)o1,?,10%,i,18µM*,7%
CC(C)Cc1nnc(NC(=O)c2ccc3c(c2)OCCO3)s1,i,1%,i,20µM*,8%
O=C(CSc1nnc(-c2cccnc2)n1Cc1ccco1)Nc1cc(Cl)ccc1F,i,.,.,.,.
Cc1cccc(N2CCN(C(=O)CCCn3ncn4c(cc5occc54)c3=O)CC2)c1C,i,.,i,16µM*,.
Cc1oc2ncnc(N3CCCCC3)c2c1C(=O)N1CCN(c2cccc(C(F)(F)F)c2)CC1,?,.,i,22µM*,.
Cc1nc(Nc2ccccc2)sc1C(=O)c1ccccc1,i,-7%,i,-15%[1.82 µM],19%
COc1ccc(NC(=O)C(C2CC2)n2c(=O)c(-c3cc4ccccc4[nH]3)nc3ccccc32)cc1 (configuration not stated),?,14µM*,i,15%,.
